Our source for the fold change permeability values is PubChem BioAssay.

The nature of the test: modulators of brain endothelial barrier permeability, primary screen, cell-based, FITC-avidin fluorescence, HTS (AID 1963498). Also: test concentration not given here. The following applies: actives lie on both sides.

A number with no mark means an inactive call. The source made the active and inactive calls. Rule as the data show it: active = fold change permeability below about 0.7 or above about 1.3; inactive = in between.

Turning to `COC(=O)C1=C(C)NC(C)=C(C(=O)O[C@@H]2CCCN(Cc3ccccc3)C2)[C@@H]1c1cccc([N+](=O)[O-])c1`, the fold change permeability is 1.4 (active). The result for `O=NN(CCCl)C(=O)NCCCl` reads 1. The result for `O=[N+]([O-])c1cccc2cn[nH]c12` reads 1; that for `O=C(CCNNC(=O)c1ccncc1)NCc1ccccc1`, 0.8. The result for `Fc1ccc(NC(=S)NCCCn2ccnc2)c(F)c1` reads 0.9; that for `O=c1c2ccccc2nc2n1CCc1c-2[nH]c2ccccc12`, 1.8 (active). `Nc1ccn([C@H]2CC[C@@H](CO)O2)c(=O)n1`: the fold change permeability was 1. On to `N=C(N)c1ccc(-c2ccc(-c3ccc(C(=N)N)cc3)o2)cc1`, for which the fold change permeability was 1.5 (active). With `N[C@@H](Cn1ccc(=O)c(O)c1)C(=O)O`, the fold change permeability was 1.8 (active). In the case of `COC(=O)[C@@H](N)Cc1ccc(O)c(O)c1` it was 1; in that of `N[C@@H](CC(=O)O)C(=O)O`, 1.

`CC(C)(C)NCC(O)COc1cccc2[nH]c(=O)[nH]c12` (stereo not drawn): the fold change permeability is 1. As for `Cc1c(OCC(F)(F)F)ccnc1CS(=O)c1nc2ccccc2[nH]1` (stereo not drawn), the fold change permeability was 1.6 (active).

For the compound `CC(=O)OC(C)C[N+](C)(C)C` (stereo not drawn), the fold change permeability was 1. The result for `Cc1cc(C(C)(C)C)cc(C)c1CC1=NCCN1` reads 2 (active); that for `CC(C)C(=O)c1c(C(C)C)nn2ccccc12`, 1.3 (active); that for `O=C(Nc1ccccc1C(=O)NC1CCCCNC1=O)c1cc2ccccc2s1` (stereo not drawn), 1.9 (active). The result for `Cc1ccc(CNCC2(F)CCN(C(=O)c3ccc(F)c(Cl)c3)CC2)nc1` reads 1.3 (active); that for `Cn1c(=O)c2[nH]c(-c3ccccc3)nc2n(C)c1=O`, 1.1. Regarding `COc1ccccc1CNCCCCCCNCCCCCCCCNCCCCCCNCc1ccccc1OC`, the fold change permeability is 0.8. In the case of `CN(C)c1nc(N(C)C)nc(N(C)C)n1` it was 1.1; in that of `O=c1[nH]c2cc([N+](=O)[O-])c([N+](=O)[O-])cc2[nH]c1=O`, 1.2; in that of `C[N+](C)(C)CCO`, 1. The result for `CN(C)CCCN1c2ccccc2CCc2ccc(Cl)cc21` reads 1.1; that for `Nc1ncnc2c1ncn2C1CCCC1`, 0.9. In the case of `CC(C)NCC(O)c1ccc(O)c(O)c1` (stereo not drawn) it was 1.4 (active); in that of `CC(O)C(O)[C@H]1CNc2nc(N)[nH]c(=O)c2N1` (stereo partly drawn), 1.4 (active). As for `CCN(C)C(=O)Oc1cccc([C@H](C)N(C)C)c1`, the fold change permeability was 1. The result for `CCN(CC)CCn1c(=O)c(Cc2ccc(OC)cc2)nc2ccccc21` reads 0.7 (active); that for `Cc1ccc(Cl)c(Nc2ccccc2C(=O)O)c1Cl`, 1.3 (active); that for `Cc1cccc(-c2[nH]c(C(C)(C)C)nc2-c2ccc3nccnc3c2)n1`, 1.4 (active). Regarding `Cc1nc(C(=O)N2CCC[C@H]2Cc2nnc(-c3ccccc3)o2)c(-c2ccccc2F)s1`, the fold change permeability was 1.

With `CC(=O)/C(C)=N/O`, the fold change permeability is 1.

`COC(=O)[C@H]1[C@H]2C[C@@H]3c4[nH]c5cc(OC)ccc5c4CCN3C[C@H]2C[C@@H](OC(=O)c2cc(OC)c(OC)c(OC)c2)[C@@H]1OC`: the fold change permeability was 1.5 (active).

`COc1cc2c(cc1O)[C@@H](Cc1ccc(O)c(Oc3ccc(C[C@@H]4c5cc(OC)c(OC)cc5CCN4C)cc3)c1)N(C)CC2`: the fold change permeability is 1.6 (active).

Take `Nc1nc(N)c2nc(-c3ccccc3)c(N)nc2n1`: the fold change permeability is 1.4 (active).

Regarding `O=C(Cc1ccccc1)Nc1nnc(CCSCCc2nnc(NC(=O)Cc3ccccc3)s2)s1`, the fold change permeability was 1.5 (active). The result for `CC1CCc2nc(N)c(C#N)c(-c3cccnc3)c2C1` (stereo not drawn) reads 1. In the case of `CC[C@H](NC(=O)c1c(C)c(-c2ccccc2)nc2ccccc12)c1ccccc1` it was 1.

Regarding `CC(C)(C=O)Cc1cc(C(C)(C)C)c(O)c(C(C)(C)C)c1`, the fold change permeability was 1.2. In the case of `CN(C)CCCNC(=O)c1ccc(-c2cc(O)c3ncccc3c2)cc1` it was 0.8. In the case of `O=C1NC(=O)c2c1c(-c1ccccc1)cc1[nH]c3ccc(O)cc3c21` it was 0.7 (active); in that of `CSc1c(C)c(SC)n2ccncc12`, 1.3 (active).

Regarding `COc1ccc(-c2cc3ncc(C)n3c(Nc3ncccc3C(N)=O)n2)cc1OC`, the fold change permeability is 1.6 (active). In the case of `COc1ccc(OCC2c3cc(OC)c(OC)cc3CCN2C(=O)c2cccc(Cl)c2)cc1` (stereo not drawn) it was 1.6 (active); in that of `O=C1NC(=O)C(Cc2ccc3cc(OCc4ccccc4F)ccc3c2)S1` (stereo not drawn), 1.3 (active).

`C/C(=C\c1ccc(C(=O)O)cc1)c1ccc2c(c1)C(C)(C)CCC2(C)C`: the fold change permeability is 1.7 (active). On to `CC(N)(Cc1ccc(O)c(O)c1)C(=O)O` (stereo not drawn), for which the fold change permeability is 0.9.

In the case of `CC(=O)C(C)=O`, the fold change permeability is 1.1. In the case of `Nc1nc(Cl)nc2c1ncn2[C@@H]1O[C@H](CO)[C@@H](O)[C@H]1O` it was 0.9; in that of `CNC(=O)c1cc2c(cn1)[nH]c1ccccc12`, 0.8; in that of `O=C(O)C1CCNCC1`, 1.2. In the case of `CC(C)[C@H]1c2ccc(F)cc2CC[C@@]1(CCN(C)CCCc1nc2ccccc2[nH]1)OC(=O)C1CC1` it was 1.3 (active); in that of `CN(C)CCOC(=O)COc1ccc(Cl)cc1`, 0.9; in that of `COc1ccc2c(c1)c(CC(=O)O)c(C)n2Cc1ccc(Cl)cc1`, 1.

Turning to `NC(N)=Nc1nc(CSCC/C(N)=N/S(N)(=O)=O)cs1`, the fold change permeability is 0.9. The result for `CC(N=C(NC#N)Nc1ccncc1)C(C)(C)C` (stereo not drawn) reads 0.9; that for `CC(CN1c2ccccc2Sc2ccccc21)N(C)C` (stereo not drawn), 1.2. In the case of `CN(C)C(=O)/N=N/C(=O)N(C)C` it was 1; in that of `N#Cc1cc([N+](=O)[O-])c2sc(C(N)=O)[n+]([O-])c2c1`, 1.3 (active). The result for `CCCC(C)NC(=O)c1ccc(Cl)c(Cl)c1` (stereo not drawn) reads 1.2. Take `C(=C\c1ccccc1)/CN1CCN(C(c2ccccc2)c2ccccc2)CC1`: the fold change permeability was 1.2. In the case of `CN1C2CCC1CC(OC(=O)C(O)c1ccccc1)C2` (stereo not drawn) it was 1.1; in that of `CN1CCN(C2Cc3ccccc3Sc3ccc(Cl)cc32)CC1` (stereo not drawn), 1.2; in that of `NCCc1cnc[nH]1`, 1.3 (active). In the case of `O=C(/C=C/c1ccc(O)c(O)c1)OCCc1ccccc1` it was 1. The result for `C[C@H](CSC(=O)c1ccccc1)C(=O)N1C[C@@H](Sc2ccccc2)C[C@H]1C(=O)O` reads 1.

On to `CC(C)=CCC/C(C)=C/COc1ccc2ccc(=O)oc2c1`, for which the fold change permeability was 2 (active). The result for `CCCCCCC(=O)OC1CC(C)(C)NC(C)(C)C1` reads 0.9; that for `NC(=O)c1cnccn1`, 0.9. As to `COc1cc(/C=C/C(=O)N2CCN(CC(=O)N3CCCC3)CC2)cc(OC)c1OC`, the fold change permeability was 1. In the case of `Cc1nc2c(OCc3ccccc3)cccn2c1CC#N`, the fold change permeability is 0.9. On to `N#C/C(=C\c1ccc(O)c(O)c1)C(=O)c1ccc(O)c(O)c1`, for which the fold change permeability is 1.8 (active). In the case of `C[C@@H](CN1CCC(Cc2ccccc2)CC1)[C@@H](O)c1ccc(O)cc1` it was 1.3 (active). For `Cc1ccc(N(CC2=NCCN2)c2cccc(O)c2)cc1`, the fold change permeability is 1.1. In the case of `NCCCNCCCCNCCCN` it was 1.6 (active); in that of `O=C(O)CCCCC1CCSS1` (stereo not drawn), 0.7 (active). In the case of `CC(=O)NCCc1c[nH]c2ccc(O)cc12` it was 1.1. In the case of `CC(C)C[C@H](NC(=O)[C@H]1O[C@@H]1C(=O)O)C(=O)NCCCCN=C(N)N` it was 1.3 (active); in that of `CN(C)CC/C=C1/c2ccccc2Sc2ccc(Cl)cc21`, 1.1. For `CN(C)c1nc(N)c(C(=O)N=C(N)N)nc1Cl`, the fold change permeability was 1.

On to `Clc1ccc(N2CCN(Cc3c[nH]c4ncccc34)CC2)cc1`, for which the fold change permeability is 1.4 (active). In the case of `O=C(O)Cc1ccc(O)c(O)c1`, the fold change permeability was 1. Regarding `C[C@H](NC(=O)CNC(=O)c1cccc(Cl)c1)c1ccccc1`, the fold change permeability was 1.1. The result for `C[C@@]12C(=O)OC(=O)[C@]1(C)[C@H]1CC[C@@H]2O1` reads 1.1; that for `Fc1ccc([C@@H]2CCNC[C@H]2COc2ccc3c(c2)OCO3)cc1`, 1.2; that for `CCN(CC)CCNC(=O)c1ccc(NC(C)=O)cc1`, 1.1. Consider `O=C(O)c1ccc(-c2c[nH]c3ncc(-c4ccccc4)cc23)cc1C1CCCC1`, for which the fold change permeability was 1.4 (active). In the case of `CCCC1O[C@@H]2C[C@H]3[C@@H]4CCC5=CC(=O)C=C[C@]5(C)[C@H]4[C@@H](O)C[C@]3(C)[C@]2(C(=O)CO)O1` (stereo partly drawn) it was 1.1; in that of `Cc1ccc(O)c(N=Nc2ccccc2)n1`, 1.2. `NCCCNCCSP(=O)(O)O`: the fold change permeability is 0.9. As to `COCCNC(=O)COc1ccc(OCCNC[C@H](O)COc2ccccc2)cc1`, the fold change permeability is 1. As for `NC1C=CC=C(C(=O)O)C1` (stereo not drawn), the fold change permeability was 0.9.

Consider `CN(C)CCc1c[nH]c2ccc(Cn3cncn3)cc12`, for which the fold change permeability is 1. In the case of `O=C(O)CCCCN(CCc1ccccc1OCc1ccc(CCc2ccccc2)cc1)Cc1ccc(C(=O)O)cc1` it was 1.2; in that of `O=c1cc(-c2ccc(O)cc2)oc2cc(O)cc(O)c12`, 1.2.

In the case of `COc1ccccc1OCC(O)CN1CCN(CC(=O)Nc2c(C)cccc2C)CC1` (stereo not drawn), the fold change permeability was 0.8. In the case of `N#Cc1cc2nc(O)c(O)nc2cc1[N+](=O)[O-]` it was 1.2; in that of `O=[N+]([O-])c1ccc2c(c1)S(=O)(=O)C=C2`, 2.1 (active). The result for `NC(=O)c1ccccc1` reads 1.2.

On to `Cc1ccc(S(=O)(=O)NC(=O)NN2CCCCCC2)cc1`, for which the fold change permeability is 1. The result for `O=C1NC(c2cccc([N+](=O)[O-])c2)=CCN1c1ccccc1O` reads 0.9; that for `CN=C(N)NCCC[C@H](N)C(=O)O`, 0.8; that for `CC1=C(/C=C/C(C)=C/C=C/C(C)=C/C(=O)O)C(C)(C)CCC1`, 1.3 (active). In the case of `C[N+](C)(C)CC=O` it was 1.1; in that of `CC1CNc2c(cccc2S(=O)(=O)N[C@@H](CCCN=C(N)N)C(=O)N2CC[C@@H](C)C[C@@H]2C(=O)O)C1` (stereo partly drawn), 0.9; in that of `Cc1ccc(/C=N\NC(=O)c2n[nH]c3c2CCCC3)cc1`, 1.1.

Consider `OC[C@H]1O[C@@H](n2cnc3c(N[C@H]4CCC[C@@H]4O)ncnc32)[C@H](O)[C@@H]1O`, for which the fold change permeability is 1.
